Compound activity: PubChem, National Center for Advancing Translational Sciences (NCATS)
Most compounds without a hit are left out; they make up all but 9.8% or so of the library.
CBFb-RUNX1 inh = inhibitors of human CBF-beta and RUNX1 interaction; Q01196+Q13951; AlphaScreen CBFb-His/RUNX1-biotin binding, biochemical; Potency, µM (doses to about 59.8 µM), inactives show top-dose activity, negative = inhibition, actives largely listed as inhibitors; 230,000 tested, under 10 active; AID 1477; note: % of control where 0% means no effect
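His-tagged CBF-beta and biotinylated RUNX1 (30 nM each) were premixed 20 min at room temperature, exposed to compound for 15 min, then given nickel-chelate and streptavidin AlphaScreen beads (50 ng each). After 90 min, AlphaScreen signal was read.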
HPGD block = blocks human HPGD enzyme activity; P15428; purified HPGD, NADH fluorescence kinetic, PGE2 substrate; Potency, µM, without a hit: at the top dose activity change, negative = inhibition, hits mostly inhibitors; 4.3% of 150,000 active; AID 894; active = well fitted inhibition curve with a large enough effect, not every such curve was filed as active; inconclusive = small, poorly fitted or top-dose-only effect, or another doubt; inactive = no such curve, though single readings can be large or run the other way; note: potency is the fitted concentration of half-maximal effect; % is set by controls: 0 for no effect and ±100 for the full control effect
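20 nM HPGD preincubated 15 min at room temperature with compound in 50 mM Tris-HCl pH 8, 0.01% Tween 20. Started with 1 mM NAD+ and 30 uM prostaglandin E2; NADH fluorescence (360/450 nm) read 5 times over 30-s intervals, last minus first.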
HTT ATP protect = Huntington cell model cytoprotection by ATP luminescence | PC12 HTT-Q103 induced, cytoprotection, ATP luminescence, 40 h | Potency, µM (highest dose often 56.4 µM), without a hit: cytoprotection (ATP increase), hits mostly activators | 0.14% of 230,000 active; note: potency is the fitted concentration of half-maximal effect; % of control where 0% means no effect; nearly all actives have a fitted effect of over 45% in size
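Readout: ATPlite luminescence (ATP level). Model: stable PC12, inducible Htt exon1 Q103-GFP. Inducer: tebufenozide, 100 nM final. Compounds: dose series. No G418 in medium.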
ALDH1A1 block = inhibitors of human aldehyde dehydrogenase 1A1; P00352; Purified ALDH1A1, NADH fluorescence, propionaldehyde substrate; Potency, µM (doses to about 75.3 µM), without a hit: at the highest dose activity, negative = inhibition, usual class: inhibitors; 7.3% of 220,000 active; AID 1030; active = well fitted inhibition curve with a large enough effect, not every such curve was filed as active; inconclusive = small, poorly fitted or top-dose-only effect, or another doubt; inactive = no such curve, though single readings can be large or run the other way;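 note: potency is the fitted concentration of half-maximal effect; plate controls were no enzyme wells and a reference inhibitor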
JMJD2E inh = blocks human JMJD2E demethylase activity; JMJD2E catalytic domain, FDH-coupled NADH fluorescence (FDH is formaldehyde dehydrogenase); AID 2147; B2RXH2; Potency, µM (doses to about 57.1 µM), for the others: at the highest dose activity change, negative = inhibition, actives largely listed as inhibitors; 1.6% of 230,000 active; active = well fitted inhibition curve with a large enough effect, not every such curve was filed as active; inconclusive = small, poorly fitted or top-dose-only effect, or another doubt; inactive = no such curve, though single readings can be large or run the other way;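 note: potency is the fitted concentration of half-maximal effect; 0% = wells with enzyme and -100% = buffer wells without enzyme; nearly all actives have a fitted effect of over 50% in size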
Target sequence (B2RXH2 1-337 limits assumed): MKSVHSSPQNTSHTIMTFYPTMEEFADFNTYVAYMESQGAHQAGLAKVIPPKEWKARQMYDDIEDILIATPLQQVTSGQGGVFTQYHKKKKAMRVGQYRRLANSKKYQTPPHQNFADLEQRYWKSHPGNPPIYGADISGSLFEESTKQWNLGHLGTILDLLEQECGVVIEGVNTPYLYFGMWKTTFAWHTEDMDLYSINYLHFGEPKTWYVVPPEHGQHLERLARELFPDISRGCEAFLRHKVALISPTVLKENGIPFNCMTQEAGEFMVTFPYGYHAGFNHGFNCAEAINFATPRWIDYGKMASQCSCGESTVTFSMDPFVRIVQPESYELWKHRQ
HttQ103 aggreg = mutant huntingtin aggregation inhibition | PC12 HttQ103-GFP aggregates, Acumen cytometry, 40 h | Potency, µM (titrated, usually from 46.1 µM), for inactives: at the highest dose activity change, negative = inhibition, usual class: inhibitors | 1.1% of 220,000 active; note: potency is the fitted concentration of half-maximal effect; % is set by controls: 0 for no effect and ±100 for the full control effect; nearly all actives have a fitted effect of over 60% in size
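Huntingtin Q103 exon 1–GFP aggregates in induced PC12 cells (100 nM tebufenozide) were quantified by cytometry from lysates, with compounds dosed in titration.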
Numbers without * were called inactive; ? = inconclusive; . = no result shown; [ ] = dose if it differs, or a comment. Unless noted, calls come from the whole dose curve; as a rule, active = well fitted curve in the direction sought with a large enough effect; inconclusive = small, poorly fitted or top-dose-only effect, or another doubt; inactive = no such curve, though single readings can be large; an effect the other way counts as inactive or inconclusive.

SMILES	CBFb-RUNX1 inh	HPGD block	HTT ATP protect	ALDH1A1 block	JMJD2E inh	HttQ103 aggreg
Cc1ccccc1C(=O)NC(=S)Nc1ccccc1C(F)(F)F	8%	-7%	-17%	13µM*	4%	-1%
CCC(=O)Nc1cc(C(=O)OCC(=O)c2ccccc2)ccc1C	6%	-6%	.	11%	-1%	18%
O=C(O)c1ccc(NC(=S)NC(=O)c2cccc(COc3ccccc3)c2)cc1	-11%	.	13%[10 µM]	3.5µM*	-11%	13%[9.22 µM]
O=C(O)CC1(CC(=O)Nc2ccc3sccc3c2)CCCCC1	1%	.	26%[10 µM]	.	-1%	8%[9.22 µM]
O=C(N/N=C/c1ccccn1)c1[nH]c2ccc([N+](=O)[O-])cc2c1-c1ccccc1	?	.	-114%	4.5µM*	?	-3%[9.22 µM]
Nn1cc(-c2ccccc2)nc1SCC(=O)Nc1ccc2c(c1)OCO2	1%	-17%	-5%[10 µM]	1.4µM*	-4%	14%
C=CCN(Cc1cccc(OC)c1OC)S(=O)(=O)N(C)C	8%	-14%	-22%	25µM*	1%	10%
CCCC(C)NC(=O)c1ccc2[nH]c3c(c2c1)CC(C)CC3 (stereo unspecified)	3%	.	-7%	16µM*	9%	5%
O=C(/C=C/Nc1ccc(F)c(Cl)c1)c1ccco1	16%	-24%	-74%[0.074 µM]	28µM*	4%	-1%
CC(=O)NCCNc1ncnc2ccc(-c3ccoc3)cc12	.	.	-26%	?	.	.
Cc1onc(-c2ccccc2)c1CNC(=O)C1COc2ccccc2O1 (stereo unspecified)	7%	.	-10%[10 µM]	18µM*	-5%	1%[9.22 µM]
N#CCCN(C(=O)COC(=O)C1CCN(S(=O)(=O)c2cccs2)CC1)c1ccccc1	-4%	.	-10%	3%	2%	3%
Cc1csc(=Nc2ccccc2)n1Cc1ccco1	-17%	.	-15%	15µM*	-17%	5%
O=C(CSc1nnc(Cc2cccs2)n1C1CCCCC1)N1CCCc2ccccc21	-2%	-23%	-12%	3.5µM*	3%	5%
COCCn1c(=O)c(CCc2ccccc2)nc2cnc(OCc3ccccc3)nc21	.	.	-82%	25µM*	.	.
O=C(CSc1ccc2c(c1)OCCO2)NCc1ccccc1	6%	.	-33%	-10%	-3%	-25%
COc1ccc(C(=O)NCCN2C(=O)S/C(=C\c3cccnc3)C2=O)cc1[N+](=O)[O-]	2%	.	-3%[10 µM]	.	-1%	-10%[9.22 µM]
Cc1ccc(/C=C/C(=O)Nc2cc(=O)n(C)c(=O)n2C)o1	4%	-11%	21%[0.074 µM]	22µM*	-24%	17%
Cc1ccc(S(=O)(=O)N2CCN(S(=O)(=O)N3CCOCC3)CC2)cc1C	1%	-11%	-9%	9%	3%	-2%
CC1=NN(c2ccc(C)cc2)C(=O)/C1=C\c1ccc(Br)s1	-18%	-19%	-18%[10 µM]	2%	-5%	-5%
COc1ccc(CCNC(=O)NC23CC4CC(CC(C4)C2)C3)cc1	1%	1%	1%	?	-2%	-15%
CN1CCN(C(=O)c2cnn3c(C(F)(F)F)cc(-c4ccc5c(c4)OCO5)nc23)CC1	1%	25µM*	-15%	?	-6%	-22%
O=[N+]([O-])c1cc(/C=N/n2c(-c3ccncc3)n[nH]c2=S)ccc1Cl	?	.	-10%[10 µM]	?	?	-1%[9.22 µM]
COc1ccc2[nH]c(=O)c(CN(CC3CCCO3)C(=S)Nc3ccccc3)cc2c1 (stereo unspecified)	1%	.	6%[10 µM]	12%	-3%	13%[9.22 µM]
O=CN[C@@H](Cc1cnc[nH]1)C(=O)O	.	-6%	-6%[10 µM]	0%[13.5 µM]	.	.
COc1cccc(NC(=O)c2ccc(-c3ccccc3[N+](=O)[O-])o2)c1	-16%	.	-47%	?	-3%	-13%
